The results in this text go back to ChEMBL document CHEMBL1961873, “Compounds: GSK PKIS; Assays: Nanosyn kinase panel” (2012).

Assay [1] has as its target MAP/microtubule affinity-regulating kinase 3 (Homo sapiens) (UniProt P27448). The note with it: at 1 µM.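 Note: reported values are averaged percent inhibition of MARK3.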
Assay [2] addresses T1, MAP/microtubule affinity-regulating kinase 4 (Homo sapiens) (UniProt Q96L34).
T1 sequence (whole entry): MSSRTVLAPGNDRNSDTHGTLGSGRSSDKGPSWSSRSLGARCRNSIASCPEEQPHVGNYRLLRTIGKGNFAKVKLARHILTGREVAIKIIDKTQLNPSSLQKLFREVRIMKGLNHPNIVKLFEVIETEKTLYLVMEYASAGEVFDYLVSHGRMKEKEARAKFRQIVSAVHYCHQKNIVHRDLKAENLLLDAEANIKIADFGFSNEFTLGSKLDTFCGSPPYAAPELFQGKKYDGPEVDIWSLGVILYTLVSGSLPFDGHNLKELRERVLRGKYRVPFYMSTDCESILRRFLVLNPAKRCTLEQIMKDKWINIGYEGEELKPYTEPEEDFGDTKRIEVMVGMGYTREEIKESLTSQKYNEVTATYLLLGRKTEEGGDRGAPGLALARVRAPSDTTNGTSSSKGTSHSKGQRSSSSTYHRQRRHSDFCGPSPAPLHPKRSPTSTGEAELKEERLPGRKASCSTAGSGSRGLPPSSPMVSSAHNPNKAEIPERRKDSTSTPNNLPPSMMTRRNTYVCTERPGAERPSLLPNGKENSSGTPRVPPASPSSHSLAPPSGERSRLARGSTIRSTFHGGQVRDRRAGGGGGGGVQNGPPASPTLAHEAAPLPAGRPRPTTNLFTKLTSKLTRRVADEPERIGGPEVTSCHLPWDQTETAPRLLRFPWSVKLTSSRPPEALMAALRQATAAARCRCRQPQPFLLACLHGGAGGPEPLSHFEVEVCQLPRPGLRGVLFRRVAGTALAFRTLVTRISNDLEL
The following applies: at 0.1 µM.

The target of assay [3] is T1, MAP/microtubule affinity-regulating kinase 4 (Homo sapiens). The note with it: at 1 µM.
In assay [4] the target is Maternal embryonic leucine zipper kinase (Homo sapiens) (UniProt Q14680). The following applies: at 0.1 µM.
For assay [5] the target is unchanged. The following applies: at 1 µM.
For assay [6], the target named is MAP kinase-interacting serine/threonine-protein kinase 1 (Homo sapiens) (UniProt Q9BUB5). The note with it: at 0.1 µM.
For assay [7] the target is unchanged. The note with it: at 1 µM.
For assay [8], the target named is MAP kinase-interacting serine/threonine-protein kinase 2 (Homo sapiens) (UniProt Q9HBH9). The note with it: at 0.1 µM.
Assay [9] has the same target. The following applies: at 1 µM.
The target in assay [10] is Serine/threonine-protein kinase MARK2 (Homo sapiens) (UniProt Q7KZI7). The following applies: at 0.1 µM.
For assay [11] the target is unchanged. The following applies: at 1 µM.
Assay [12] deals with PAS domain-containing serine/threonine-protein kinase (Homo sapiens) (UniProt Q96RG2). The following applies: at 0.1 µM.
Assay [13] shares this target. The note with it: at 1 µM.
Assay [14] deals with Phosphorylase b kinase gamma catalytic chain, skeletal muscle/heart isoform (Homo sapiens) (UniProt Q16816). The following applies: at 0.1 µM.
Assay [15] has the same target. The following applies: at 1 µM.
The target of assay [16] is T2, Phosphorylase b kinase gamma catalytic chain, liver/testis isoform (Homo sapiens) (UniProt P15735).
T2 sequence (whole entry): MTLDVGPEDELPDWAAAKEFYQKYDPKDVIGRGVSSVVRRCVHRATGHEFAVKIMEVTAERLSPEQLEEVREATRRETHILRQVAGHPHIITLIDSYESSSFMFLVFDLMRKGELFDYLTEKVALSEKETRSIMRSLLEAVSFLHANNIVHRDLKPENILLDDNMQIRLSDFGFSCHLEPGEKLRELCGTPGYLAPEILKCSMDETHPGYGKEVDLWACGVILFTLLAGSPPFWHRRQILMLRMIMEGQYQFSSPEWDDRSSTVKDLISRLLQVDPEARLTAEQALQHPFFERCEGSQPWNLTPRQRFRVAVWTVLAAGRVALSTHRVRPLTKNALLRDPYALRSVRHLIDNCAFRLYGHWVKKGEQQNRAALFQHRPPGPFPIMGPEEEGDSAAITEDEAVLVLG
The note with it: at 0.1 µM.

In assay [17] the target is T2, Phosphorylase b kinase gamma catalytic chain, liver/testis isoform (Homo sapiens). The following applies: at 1 µM.
Assay [18] concerns the target Serine/threonine-protein kinase pim-1 (Homo sapiens) (UniProt P11309). The following applies: at 0.1 µM.
The target is the same in assay [19]. The note with it: at 1 µM.
The target in assay [20] is Serine/threonine-protein kinase pim-2 (Homo sapiens) (UniProt Q9P1W9). The following applies: at 0.1 µM.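 Note: reported value is the mean percent inhibition of PIM2, measured in the GSK PKIS kinase inhibitor set screen.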

Structures are written as SMILES.

Chain of Serine/threonine-protein kinase pim-1 (Homo sapiens) (P11309 whole entry, looked up): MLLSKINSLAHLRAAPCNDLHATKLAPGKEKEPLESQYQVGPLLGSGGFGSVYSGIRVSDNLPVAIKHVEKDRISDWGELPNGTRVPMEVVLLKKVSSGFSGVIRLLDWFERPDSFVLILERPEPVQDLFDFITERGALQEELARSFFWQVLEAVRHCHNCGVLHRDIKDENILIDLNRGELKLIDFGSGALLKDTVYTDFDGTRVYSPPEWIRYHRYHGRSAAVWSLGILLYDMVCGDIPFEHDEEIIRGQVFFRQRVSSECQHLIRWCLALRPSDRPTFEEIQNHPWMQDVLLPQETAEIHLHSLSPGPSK
Chain of MAP kinase-interacting serine/threonine-protein kinase 2 (Homo sapiens) (Q9HBH9 whole entry, looked up): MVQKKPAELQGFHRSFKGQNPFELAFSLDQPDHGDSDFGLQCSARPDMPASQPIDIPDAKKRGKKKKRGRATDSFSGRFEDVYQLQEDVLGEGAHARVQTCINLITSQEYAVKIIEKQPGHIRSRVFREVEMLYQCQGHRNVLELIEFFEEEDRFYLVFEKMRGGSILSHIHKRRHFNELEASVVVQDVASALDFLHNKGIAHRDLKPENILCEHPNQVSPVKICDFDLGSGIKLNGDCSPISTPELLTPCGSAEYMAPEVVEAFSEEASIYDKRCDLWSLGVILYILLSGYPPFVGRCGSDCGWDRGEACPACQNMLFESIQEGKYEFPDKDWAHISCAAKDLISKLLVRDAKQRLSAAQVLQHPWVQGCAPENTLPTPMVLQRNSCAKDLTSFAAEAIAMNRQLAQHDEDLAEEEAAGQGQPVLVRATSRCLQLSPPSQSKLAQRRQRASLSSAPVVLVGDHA
Chain of Maternal embryonic leucine zipper kinase (Homo sapiens) (Q14680 whole entry, looked up): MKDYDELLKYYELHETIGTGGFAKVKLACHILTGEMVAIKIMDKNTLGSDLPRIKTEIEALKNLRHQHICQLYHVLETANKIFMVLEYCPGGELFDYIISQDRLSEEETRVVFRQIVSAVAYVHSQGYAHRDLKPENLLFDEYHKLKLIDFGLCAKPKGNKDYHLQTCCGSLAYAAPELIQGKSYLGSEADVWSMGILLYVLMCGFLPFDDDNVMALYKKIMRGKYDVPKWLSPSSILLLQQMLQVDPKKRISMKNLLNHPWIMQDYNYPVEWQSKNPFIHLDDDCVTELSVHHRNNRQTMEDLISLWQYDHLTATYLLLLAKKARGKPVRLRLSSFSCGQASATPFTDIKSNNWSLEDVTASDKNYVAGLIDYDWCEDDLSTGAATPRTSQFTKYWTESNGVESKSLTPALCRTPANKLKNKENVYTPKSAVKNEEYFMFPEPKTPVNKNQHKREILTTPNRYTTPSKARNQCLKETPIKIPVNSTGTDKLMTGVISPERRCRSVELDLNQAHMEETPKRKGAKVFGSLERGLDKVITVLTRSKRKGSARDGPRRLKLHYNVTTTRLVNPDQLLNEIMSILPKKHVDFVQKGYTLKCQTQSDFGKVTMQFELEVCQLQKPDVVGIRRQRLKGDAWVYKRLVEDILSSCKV
Chain of PAS domain-containing serine/threonine-protein kinase (Homo sapiens) (Q96RG2 whole entry, the tested form may be a part): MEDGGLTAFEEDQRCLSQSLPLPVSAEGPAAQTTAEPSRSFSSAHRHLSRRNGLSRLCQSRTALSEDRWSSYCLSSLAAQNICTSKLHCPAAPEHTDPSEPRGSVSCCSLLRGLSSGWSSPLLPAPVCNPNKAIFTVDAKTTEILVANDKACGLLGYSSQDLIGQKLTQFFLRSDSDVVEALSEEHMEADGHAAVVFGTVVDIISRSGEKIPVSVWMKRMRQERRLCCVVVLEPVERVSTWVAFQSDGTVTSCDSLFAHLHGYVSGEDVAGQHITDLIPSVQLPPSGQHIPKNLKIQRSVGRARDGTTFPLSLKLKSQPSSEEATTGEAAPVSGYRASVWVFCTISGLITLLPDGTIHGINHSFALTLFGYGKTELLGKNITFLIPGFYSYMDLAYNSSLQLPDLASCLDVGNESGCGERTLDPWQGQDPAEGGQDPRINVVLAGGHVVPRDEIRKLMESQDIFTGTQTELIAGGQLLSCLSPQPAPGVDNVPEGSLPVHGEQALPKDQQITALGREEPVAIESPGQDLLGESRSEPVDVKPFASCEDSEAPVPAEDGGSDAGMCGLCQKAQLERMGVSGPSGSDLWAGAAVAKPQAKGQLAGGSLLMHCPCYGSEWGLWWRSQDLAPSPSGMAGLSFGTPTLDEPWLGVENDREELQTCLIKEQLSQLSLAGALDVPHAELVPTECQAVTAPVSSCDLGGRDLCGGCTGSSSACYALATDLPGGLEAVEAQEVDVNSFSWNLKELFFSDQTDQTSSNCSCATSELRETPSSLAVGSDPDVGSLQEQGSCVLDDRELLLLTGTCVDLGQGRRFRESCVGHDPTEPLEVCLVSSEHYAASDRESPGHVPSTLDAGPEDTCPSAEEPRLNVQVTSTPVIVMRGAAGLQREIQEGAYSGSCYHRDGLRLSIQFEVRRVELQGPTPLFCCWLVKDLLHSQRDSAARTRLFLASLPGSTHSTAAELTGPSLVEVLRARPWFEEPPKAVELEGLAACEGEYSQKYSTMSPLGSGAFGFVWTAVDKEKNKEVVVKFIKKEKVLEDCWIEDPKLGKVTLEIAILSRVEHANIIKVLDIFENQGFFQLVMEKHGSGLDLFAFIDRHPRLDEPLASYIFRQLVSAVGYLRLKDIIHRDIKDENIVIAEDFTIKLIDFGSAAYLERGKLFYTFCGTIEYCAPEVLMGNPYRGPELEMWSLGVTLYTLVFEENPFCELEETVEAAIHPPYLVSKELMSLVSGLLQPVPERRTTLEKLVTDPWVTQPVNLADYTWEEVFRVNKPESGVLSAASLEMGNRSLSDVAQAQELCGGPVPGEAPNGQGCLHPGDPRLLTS
Chain of Serine/threonine-protein kinase MARK2 (Homo sapiens) (Q7KZI7 whole entry): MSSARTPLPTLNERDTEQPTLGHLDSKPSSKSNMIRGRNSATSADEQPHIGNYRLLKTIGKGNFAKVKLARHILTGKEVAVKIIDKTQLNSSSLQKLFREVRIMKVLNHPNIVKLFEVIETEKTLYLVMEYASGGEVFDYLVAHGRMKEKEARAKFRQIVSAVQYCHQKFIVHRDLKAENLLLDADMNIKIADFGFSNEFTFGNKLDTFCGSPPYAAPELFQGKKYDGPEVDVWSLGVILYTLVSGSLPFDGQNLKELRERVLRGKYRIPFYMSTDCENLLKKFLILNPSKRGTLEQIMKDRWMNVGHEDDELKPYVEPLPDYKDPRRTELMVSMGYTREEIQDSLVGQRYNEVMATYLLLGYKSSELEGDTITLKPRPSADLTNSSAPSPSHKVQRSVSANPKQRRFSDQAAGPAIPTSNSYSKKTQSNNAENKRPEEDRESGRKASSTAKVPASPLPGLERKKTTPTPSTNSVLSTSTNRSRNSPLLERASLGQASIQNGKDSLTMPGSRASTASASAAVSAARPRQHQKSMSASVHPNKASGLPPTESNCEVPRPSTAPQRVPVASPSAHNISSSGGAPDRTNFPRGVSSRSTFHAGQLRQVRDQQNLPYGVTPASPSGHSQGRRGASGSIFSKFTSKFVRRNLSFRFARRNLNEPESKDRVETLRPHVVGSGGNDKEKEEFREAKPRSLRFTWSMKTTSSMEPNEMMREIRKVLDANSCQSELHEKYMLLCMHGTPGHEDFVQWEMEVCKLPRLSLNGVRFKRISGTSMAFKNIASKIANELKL
Chain of MAP/microtubule affinity-regulating kinase 3 (Homo sapiens) (P27448 whole entry, looked up): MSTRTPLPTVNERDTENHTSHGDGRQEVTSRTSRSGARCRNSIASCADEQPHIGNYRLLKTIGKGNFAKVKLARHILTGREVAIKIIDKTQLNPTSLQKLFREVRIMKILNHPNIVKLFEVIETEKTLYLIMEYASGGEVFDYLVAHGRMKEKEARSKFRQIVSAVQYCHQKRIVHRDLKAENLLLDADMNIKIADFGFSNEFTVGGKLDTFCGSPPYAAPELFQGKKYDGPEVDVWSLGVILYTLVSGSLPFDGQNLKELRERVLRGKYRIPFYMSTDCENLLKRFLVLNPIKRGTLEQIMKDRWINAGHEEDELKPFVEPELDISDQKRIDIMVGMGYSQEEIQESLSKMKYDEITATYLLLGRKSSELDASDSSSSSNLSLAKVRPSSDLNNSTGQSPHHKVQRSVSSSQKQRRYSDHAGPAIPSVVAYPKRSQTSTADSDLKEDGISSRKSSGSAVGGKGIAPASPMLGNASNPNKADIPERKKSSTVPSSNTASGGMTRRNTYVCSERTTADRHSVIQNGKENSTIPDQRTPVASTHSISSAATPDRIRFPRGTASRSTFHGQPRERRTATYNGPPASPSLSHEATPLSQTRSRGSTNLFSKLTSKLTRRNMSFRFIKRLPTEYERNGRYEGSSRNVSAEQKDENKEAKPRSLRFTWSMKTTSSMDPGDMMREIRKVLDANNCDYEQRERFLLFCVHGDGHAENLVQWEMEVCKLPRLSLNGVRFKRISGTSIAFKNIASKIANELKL
Chain of Phosphorylase b kinase gamma catalytic chain, skeletal muscle/heart isoform (Homo sapiens) (Q16816 whole entry, looked up, canonical isoform): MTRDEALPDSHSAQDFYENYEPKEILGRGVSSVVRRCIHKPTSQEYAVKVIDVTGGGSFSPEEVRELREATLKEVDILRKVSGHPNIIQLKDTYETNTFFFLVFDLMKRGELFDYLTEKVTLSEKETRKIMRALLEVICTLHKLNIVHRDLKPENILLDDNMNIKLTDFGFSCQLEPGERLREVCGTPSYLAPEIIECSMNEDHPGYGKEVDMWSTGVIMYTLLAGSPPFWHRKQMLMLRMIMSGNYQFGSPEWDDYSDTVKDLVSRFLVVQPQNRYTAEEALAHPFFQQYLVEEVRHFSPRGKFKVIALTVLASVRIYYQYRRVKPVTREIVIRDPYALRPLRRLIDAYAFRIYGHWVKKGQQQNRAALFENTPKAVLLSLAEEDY
Chain of Serine/threonine-protein kinase pim-2 (Homo sapiens) (Q9P1W9 whole entry, looked up): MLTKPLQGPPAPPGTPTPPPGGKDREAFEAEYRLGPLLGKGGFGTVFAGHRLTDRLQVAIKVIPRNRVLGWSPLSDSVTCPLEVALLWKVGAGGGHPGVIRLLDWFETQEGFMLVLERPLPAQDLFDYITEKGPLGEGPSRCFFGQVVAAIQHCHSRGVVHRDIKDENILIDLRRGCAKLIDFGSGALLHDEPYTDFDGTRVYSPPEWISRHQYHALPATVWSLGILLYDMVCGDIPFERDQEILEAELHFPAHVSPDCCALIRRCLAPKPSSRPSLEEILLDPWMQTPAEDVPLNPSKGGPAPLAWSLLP

`c1cc(-c2cnn3nc(N4CCOCC4)ccc23)nc(NC2CC2)n1`: the inhibition was 12.9% in assay [1]; 1.01% in assay [2]; 5.05% in assay [3]; 8.27% in assay [4]; 43.9% in [5]; 4.33% in [6]. Besides, the inhibition in assay [7] turned out to be 19.8%; in [8], 7.65%; in assay [9] it was 42.5%; in [10], 0.85%; in [11], 7.93%; in assay [12], 0.49%. Also, the inhibition in [13] is -0.94%; in assay [14], 3.94%; in assay [15], 29.5%; in assay [16], 6.12%; in [17] it was 12.2%; in [18], 0.22%. Further, the values for the inhibition in assay [19] and in assay [20] were 3.37% and -0.29%, respectively.
Turning to `O=S(=O)(CCNCc1ccc(-c2ccc3ncnc(Nc4ccc(OCc5cccc(F)c5)c(Cl)c4)c3c2)o1)c1ccccc1`, the inhibition in assay [1] worked out at 5.8%; in assay [2], 3.85%; in assay [3], 2.5%; in [4] it was 5.2%; in assay [5] it was 3.07%; in assay [6], 2.9%. In addition, the inhibition is 5.96% in assay [7]; 0.8% in assay [8]; 4.95% in [9]; 0.66% in [10]; -0.14% in assay [11]; -0.06% in assay [12]. Moreover, the inhibition is 0.32% in [13]; 5.41% in assay [14]; 9.29% in assay [15]; 7.91% in [16]; 7.71% in assay [17]; -0.13% in assay [18]. Also, the inhibition in assay [19] is 1.9%; in assay [20], 0.44%.
Consider `COc1cc2c(cc1Nc1nc(Nc3ccsc3C(N)=O)c3cc[nH]c3n1)N(C(=O)CN(C)C)CCC2(C)C`, for which the inhibition stood at 7.59% in assay [1]; 4.25% in assay [2]; 6.44% in assay [3]; 6.08% in assay [4]; 14.8% in [5]; 3.09% in [6]. For the same compound, the inhibition in assay [7] is 6.26%; in assay [8], 1.36%; in assay [9] it was 3.03%; in assay [10], 1.24%; in [11] it was 9%; in assay [12], -1.55%. Further, the inhibition in assay [13] is -1.18%; in assay [14], 18.5%; in assay [15] it was 62%; in [16], 5.83%; in [17], 6.91%; in [18] it was 68.4%. Further, the inhibition in assay [19] was 93.3%; in [20] it was 2.12%.
Take `CCn1c(-c2nonc2N)nc2cnc(Oc3cccc(NC(=O)c4ccc(N(C)C)cc4)c3)cc21`: the inhibition in assay [1] stood at 12.2%; in [2], 0.81%; in assay [3] it was 3.87%; in [4] it was 8.41%; in assay [5], 44.2%; in assay [6], 2.31%. Moreover, the inhibition in [7] was 11.5%; in [8], 3.41%; in assay [9], 27.8%; in [10] it was 0.56%; in assay [11] it was 11%; in assay [12] it was -0.49%. The inhibition in [13] is 1.54%; in [14] it was -0.31%; in assay [15] it was 2.21%; in assay [16] it was 1.21%; in assay [17] it was -0.74%; in [18], 0.69%. Moreover, the inhibition was 8.74% in assay [19] and -0.19% in assay [20].
On to `CCc1nn2ncccc2c1-c1ccnc(NC2CC2)n1`, for which the inhibition in assay [1] is 3.36%; in assay [2], 2.15%; in assay [3] it was 2.34%; in [4] it was 2.14%; in assay [5], 5.08%; in [6] it was 5.42%. Moreover, the inhibition in assay [7] turned out to be 17.9%; in [8] it was 2.69%; in assay [9], 8.83%; in assay [10], 1.31%; in assay [11] it was 1.56%; in assay [12], 1.03%. In addition, the inhibition in [13] amounted to 0.63%; in assay [14] it was 1.42%; in [15] it was 2.68%; in assay [16], 2.15%; in assay [17] it was 3.73%; in assay [18] it was 0.19%. For the same compound, the inhibition in [19] worked out at 1.72%; in assay [20], 0.29%.
Take `COc1ccc2c(-c3ccnc(Nc4cccc(OC(F)(F)F)c4)n3)cnn2n1`: the inhibition is 6.67% in [1]; 1.08% in assay [2]; 3.99% in [3]; 1.72% in assay [4]; 11.1% in assay [5]; 3.13% in [6]. Further, the inhibition was 9.47% in assay [7]; 2.32% in [8]; 8.78% in assay [9]; -0.54% in assay [10]; 2.62% in assay [11]; -0.05% in [12]. The inhibition was 0.2% in assay [13]; 2.28% in [14]; 8.92% in assay [15]; 6.32% in assay [16]; 8.34% in assay [17]; 1.24% in [18]. For the same compound, the inhibition in assay [19] is 0.36%; in assay [20] it was -0.29%.

A word on the inhibition: it is the drop in the measured response relative to a control, in per cent.
